In all, about 5,500 compounds went through this assay and about 2,000 (36%) were called active. Inconclusive results (about 18%) are left out. No stated cut-off is given here; in the data, active means normalized growth mostly below about 0.91 (no sharp cut-off); inconclusive means no clear call, values can overlap the other calls; inactive means mostly above about 0.92. The list shows a part of the results.
Experiment: chemical genetic growth profiling, strain panel (AID 1159580);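 further: tested at 20 µM; growth read once vehicle control cultures reached saturation at 30 °C; 1 = growth at the plate median or of vehicle wells; lower values mean less growth of the strain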
Settings: S. cerevisiae deletion strains, growth OD

Measured: normalized growth

O=C(NCc1ccco1)c1csc(C2COc3ccccc3O2)n1 (stereo unspecified)
inactive: locus YAR019C, strain CDC15, hits give low values 0.916 | locus YBL105C, strain PKC1, hits give low values 0.917 | locus YBR135W, strain CKS1, hits give low values 0.918 | locus YBR136W, strain MEC1, hits give low values 0.925 | locus YBR160W, strain CDC28, hits give low values 0.914 | locus YDL017W, strain CDC7, hits give low values 0.925 | locus YDL028C, strain MPS1, hits give low values 0.919 | locus YDL101C, strain DUN1, hits give low values 0.964 | locus YDL108W, strain KIN28, hits give low values 0.937 | locus YDL132W, strain cdc53, hits give low values 0.897 | locus YDL214C, strain PRR2, hits give low values 0.854 | locus YDR226W, strain ADK1, hits give low values 0.923 | locus YDR477W, strain SNF1, hits give low values 0.773 | locus YER123W, strain YCK3, hits give low values 0.663 | locus YER133W, strain GLC7, hits give low values 0.902 | locus YFL009W, strain cdc4, hits give low values 0.913 | locus YFL029C, strain CAK1, hits give low values 0.915 | locus YFR003C, strain YPI1, hits give low values 0.931 | locus YFR028C, strain CDC14, hits give low values 0.936 | locus YGR040W, strain KSS1, hits give low values 0.868 | locus YGR052W, strain FMP48, hits give low values 0.802 | locus YHR079C, strain IRE1, hits give low values 0.712 | locus YHR082C, strain KSP1, hits give low values 0.896 | locus YHR205W, strain SCH9, hits give low values 0.894 | locus YIL147C, strain SLN1, hits give low values 0.922 | locus YJL095W, strain BCK1, hits give low values 0.689 | locus YJL128C, strain PBS2, hits give low values 0.98 | locus YJL157C, strain FAR1, hits give low values 0.797 | locus YJR016C, strain ILV3, hits give low values 0.904 | locus YJR066W, strain TOR1, hits give low values 0.745 | locus YKL048C, strain ELM1, hits give low values 0.906 | locus YKL067W, strain YNK1, hits give low values 0.841 | locus YKL101W, strain HSL1, hits give low values 0.873 | locus YKL193C, strain SDS22, hits give low values 0.932 | locus YKL203C, strain TOR2, hits give low values 0.851 | locus YLR133W, strain CKI1, hits give low values 0.845 | locus YLR403W, strain SFP1, hits give low values 0.839 | locus YML070W, strain DAK1, hits give low values 0.689 | locus YMR001C, strain CDC5, hits give low values 0.919 | locus YMR205C, strain PFK2 (second series), hits give low values 0.893 | locus YMR277W, strain FCP1, hits give low values 0.915 | locus YNL006W, strain LST8, hits give low values 0.926 | locus YNL020C, strain ARK1, hits give low values 0.843 | locus YNL161W, strain CBK1, hits give low values 0.921 | locus YNL183C, strain NPR1, hits give low values 0.737 | locus YNL207W, strain RIO2, hits give low values 0.915 | locus YNL222W, strain SSU72, hits give low values 0.917 | locus YOL078W, strain AVO1, hits give low values 0.928 | locus YOR119C, strain RIO1, hits give low values 0.894 | locus YOR231W, strain MKK1, hits give low values 0.746 | locus YOR329C, strain SCD5, hits give low values 0.909 | locus YPL031C, strain PHO85, hits give low values 0.85 | locus YPL153C, strain RAD53, hits give low values 0.773 | locus YPL204W, strain HRR25, hits give low values 0.796 | locus YPL209C, strain IPL1, hits give low values 0.923 | locus YPR025C, strain CCL1, hits give low values 0.916 | locus YPR106W, strain ISR1, hits give low values 0.956 | locus YPR111W, strain DBF20, hits give low values 0.947 | strain NNK1, hits give low values 0.944 | strain TSCII, hits give low values 0.92
active: locus YDR052C, strain DBF4, hits give low values 0.909 | locus YDR054C, strain cdc34, hits give low values 0.875 | locus YFR019W, strain FAB1, hits give low values 0.711 | locus YGR092W, strain DBF2, hits give low values 0.154 | locus YHR030C, strain SLT2, hits give low values 0.623 | locus YJR066W, strain TOR1 (second series), hits give low values 0.343 | locus YLR113W, strain HOG1, hits give low values 0.811 | locus YNL307C, strain MCK1 (second series), hits give low values 0.585 | locus YOL136C, strain PFK27, hits give low values 0.66 | locus YOR061W, strain CKA2, hits give low values 0.586 | locus YPL256C, strain CLN2, hits give low values 0.754

— PubChem BioAssay AID1159580 (chemical genetic matrix, 2015)
